According to PubChem BioAssay AID2314 (National Center for Advancing Translational Sciences (NCATS), 2010):
Out of some 300,000 compounds screened, about 37,000 (12%) were called active. No stated cut-off is given here; in the data, active means max response mostly above about 13% (no sharp cut-off); inactive means mostly below about 14%. This excerpt belongs to a sample that is enriched for actives.

Experiment: Cycloheximide Counterscreen for Small Molecule Inhibitors of Shiga Toxin; further: read at 38.3 µM for the half of the compounds with a filed dose; 0% is about no effect
Settings: cell reporter, cycloheximide protein synthesis inhibition counterscreen; stronger effect = higher value

Structure (SMILES)	max response
Cc1ccc(CN(Cc2cccnc2)C(=S)Nc2cccc(Cl)c2C)cc1	9.59% (inactive)
COc1ccc(CNC(=O)COC(=O)/C=C/c2ccc(S(=O)(=O)N3CCOCC3)cc2)cc1	9.31% (inactive)
O=C(c1nnc(-c2ccc(Cl)cc2)o1)C1CCCC1	15.5% (active)
CN(C)S(=O)(=O)Oc1ccccc1C(=O)Nc1ccccc1Cl	-4.26% (inactive)
Cc1nc2c(c(=O)n1Cc1ccco1)c1nc3ccccc3nc1n2Cc1ccccc1	-2.66% (inactive)
COc1cc(OC)cc(C(=O)NCCSCc2ccc(Cl)cc2)c1	11.2% (inactive)
CCCC(=O)N=c1sc2cccc(F)c2n1C	-3.69% (inactive)
O=C(Nc1ccc(-c2ccc3nncn3n2)cc1)C1CCCCC1	16% (active)
COc1ccccc1NC(=S)N1CCN(C(c2ccccc2)c2ccccc2)CC1	-1.77% (inactive)
COC(=O)C1=C(C)N(c2ccc(Br)cc2)C(=O)/C1=C\c1ccco1	19.6% (inactive)
CC(=O)Nc1ccc(N2C(=O)C3C4C=CC(CC4)C3C2=O)cc1 (configuration not stated)	3.43% (inactive)
CN(C)c1nc(-c2cccnc2)nc(-c2ccc(Cl)cc2)c1C#N	-4.98% (inactive)
c1ccc2c(CSCc3nc4ccccc4[nH]3)cccc2c1	13.2% (active)
COc1ccc(CNC(=O)CSc2n[nH]c(N)n2)cc1OC	-3.7% (inactive)
CC(NC(=S)NC1CCCCC1)C(c1ccccc1)N1CCOCC1 (configuration not stated)	0.505% (inactive)
COc1cc(CN2CCC(C(N)=O)CC2)ccc1OCc1ccccc1	34.9% (active)
O=C(COc1ccc(Cl)cc1)NCc1nnc(SCC(=O)NCC2CCCO2)o1 (configuration not stated)	1.5% (inactive)
COc1ccc(/C=N/NC(=O)C(C)N(c2ccc(OC)cc2)S(C)(=O)=O)cc1 (configuration not stated)	-4.86% (inactive)
O=C(OCC(=O)N1CCN(C(=O)c2ccco2)CC1)c1cccc(O)c1	5.85% (active)
CN(C(=O)c1cccc(OC2CCN(S(=O)(=O)N(C)C)CC2)c1)C1CCOC1 (configuration not stated)	16.6% (inactive)
CCOc1ccc(NC(=O)CCS(=O)(=O)c2ccc3c(c2)CCCN3C(=O)CC)cc1	-2.69% (inactive)
CC(=O)N1Cc2ccccc2CC1C(=O)O (configuration not stated)	-1.38% (inactive)
O=C(NN=C1CCC(=NNC(=O)c2cccnc2)CC1)c1cccnc1	22.4% (active)

Structure (SMILES)	max response
COc1ccc(CNc2nnnn2C)cc1	-1.69% (inactive)
C=C(C)C1CC=C(C)C(O)C1 (configuration not stated)	7.86% (inactive)
Cc1cccc(C(=O)OCC(=O)Nc2sc3c(c2C#N)CCC3)c1	-3.19% (inactive)
c1ccc(C2CNCc3c2ccc2ccccc32)cc1 (configuration not stated)	-1.66% (inactive)
CC1(C)CC(=O)C/C(=N\NC(=O)c2cccs2)C1	1.56% (inactive)
Cc1nc2ccccc2nc(C)c1=NOCc1ccc(Cl)cc1Cl	39.1% (active)
COc1ccc(C2/C=C\CN(Cc3ccco3)C(C)C(=O)N2Cc2ccc(F)cc2)cc1 (configuration not stated)	10.6% (inactive)
CN(C)CCN=c1cc(-c2ccccc2)oc2ccc(Cl)cc12	23.6% (active)
O=C(Nc1ccccc1)c1ccc2c(c1)OCO2	29% (active)
CCn1c(/C=C/Nc2ccccc2)[n+](CC)c2ccc(C(=O)OCC(F)(F)F)cc21	-3.17% (inactive)
O=c1[nH]c(SCc2ccccc2)nnc1-c1ccccc1	11% (active)
CC(=O)c1cc(C#N)c(N2CC(C)OC(C)C2)nc1C (configuration not stated)	-2.5% (inactive)
COCC(C)NC(=O)c1ccc(Cl)c(Cl)c1 (configuration not stated)	0.894% (inactive)
Cc1cnc(NC(=O)C2CCCC2)s1	23.2% (active)
O=C(O)c1ccccc1-c1ccccc1C(=O)NCc1cccnc1	-0.956% (inactive)
CCOC(=O)C(=CNNc1ccsc1C(=O)OC)C(=O)OCC	12.1% (inactive)
Clc1nc(NC2CCCC2)nc(N2CCOCC2)n1	-1.13% (inactive)
COc1cccc(OCCCN2CCCCCC2)c1	10.5% (inactive)
CC(O)c1ccc(OCCN(C)c2ccccn2)cc1 (configuration not stated)	55.9% (active)
Nc1[nH]c(=S)nc2nc(-c3ccccc3)c(-c3ccccc3)nc12	-2.36% (inactive)
CCCn1c(CCNc2nc(-c3ccc(OC)cc3)cs2)nc2ccccc21	6.09% (active)
c1ccc(-n2ncc3c2ncn2c(C4CCCCC4)nnc32)cc1	-1.23% (inactive)
C/C(=N/OC(=O)c1ccc(Br)cc1)c1ccc(C)cc1	4.97% (inactive)

Structure (SMILES)	max response
COc1ccc(CNc2c(CO)cnc3c2cnn3C)cc1	8.91% (inactive)
O=C(Cc1ccccc1)N1CCN(S(=O)(=O)c2ccc([N+](=O)[O-])cc2)CC1	-3.27% (inactive)
O=C(NC1CC1)c1ccc(-c2ccccc2)cc1	42.7% (active)
COc1ccc2nc(NC(=O)c3ccc(Br)s3)sc2c1	67.5% (active)
COc1cc(OC)c(C(=S)N2CCCC2)cc1OC	-2.47% (inactive)
COc1ccc(CCN(C(=O)COc2ccccc2)c2nc(-c3ccccc3)cs2)cc1OC	5.03% (inactive)
C=CCOc1ccc(/C=C2\SC(=S)N(CCC(=O)O)C2=O)cc1	-2.97% (inactive)
COc1ccc2oc(=O)cc(CN3CCOCC3)c2c1	-3.2% (inactive)
Cc1cccc(OCc2ccc(C(=O)Nc3ccc(F)cc3)cc2)c1	-3.2% (inactive)
COc1ccc(-c2cc(C(=O)NCc3ccco3)no2)cc1OC	8.2% (inactive)
CCc1nn(CCCC(=O)NCc2ccc(C)cc2)c(=O)c2cc3occc3n12	9.5% (inactive)
Cc1ccc(CNC(=O)c2cccnc2Cl)cc1	6.44% (inactive)
O=C(CCc1ccccc1)NNC(=O)COc1ccc(Cl)cc1	0.663% (inactive)
COCCNC(=O)c1ccccc1-c1nc(-c2ccccc2Cl)no1	28.8% (inactive)
COc1ccc(S(=O)(=O)N2CCC(C(=O)NCc3ccco3)CC2)cc1C	-1.76% (inactive)
C/C(=N\Nc1nc(Nc2ccccc2)nc(N2CCOCC2)n1)c1cccs1	14.5% (inactive)
Cc1ccc(OCC(=O)Nn2cnc3ccccc32)cc1	8.71% (inactive)
O=c1[nH]c(CSc2ccccc2)nc2c1oc1ccccc12	-1.34% (inactive)
O=C(OCc1nnc(-c2ccccc2)o1)c1ccc2c(c1)C(=O)N(CCc1ccccc1)C2=O	-1.64% (inactive)
CCc1nc(C)cn1S(=O)(=O)c1cc([N+](=O)[O-])ccc1Cl	-1.54% (inactive)
COC(=O)c1cccc(C(=O)N2CCCC(Nc3ccc4c(c3)OCCO4)C2)c1 (configuration not stated)	-1.68% (inactive)
